Measurements as given in PubChem BioAssay (NCATS).
Inconclusive results are not listed. The source made the active and inactive calls. Unless noted, calls come from the whole dose curve; as a rule, active = well fitted curve in the direction sought with a large enough effect; inconclusive = small, poorly fitted or top-dose-only effect, or another doubt; inactive = no such curve, though single readings can be large; an effect the other way counts as inactive or inconclusive.

How the values were obtained:
[1] = qHTS to identify inhibitors of the type 1 interferon - major histocompatibility complex class I in skeletal muscle: primary screen against the NCATS Pharmaceutical Collection (AID 1347407);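 note: luminescence of HiBiT knocked into endogenous HLA-B as interferon-induced MHC class I level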
In short: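 HLA-B HiBiT myoblasts, dexamethasone-free growth medium + 4 ng/ml IFN-b; compounds pinned 1 h after seeding, […] from 46 uM; 24 h, 37 C, 5% CO2; lytic HiBiT detection, 10 min RT, luminescence.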

[2] = target: Protein phosphatase 1D (Homo sapiens) (UniProt O15297); test: RapidFire Mass Spectrometry qHTS Assay for Modulators of WT P53-Induced Phosphatase 1 (WIP1) (AID 1347424);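 note: amount of dephosphorylated VEPPL-S-QETFS peptide product formed by WIP1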; note: potency is the fitted concentration of half-maximal effect
In short: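 10 nM WIP1 + cpd, 1 h RT; + 2 uM VEPPL-pS-QETFS, 5 min RT; stop 0.5% formic acid; labelled product standard 1 uM; RapidFire MS. Buffer 50 mM Tris pH 7.5, 30 mM MgCl2, 1 mM TCEP.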

[3] = target: Protein phosphatase 1D (Homo sapiens) (UniProt O15297); test: Rhodamine-PBP qHTS Assay for Modulators of WT P53-Induced Phosphatase 1 (WIP1) (AID 1347425)
In short: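 The read-out is the change in Rhodamine-PBP fluorescence (f1 - f0, ex 525/em 598 nm) as Pi is released, read each minute for 11 min. Final reaction: 5 nM WIP1, 10 uM phosphopeptide VEPPL-pS-QETFS, 10 uM Rh-PBP, 50 mM Tris-HCl pH 7.5, 30 mM MgCl2. Compound was preincubated with enzyme for 1 hour at room temperature.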

[4] = Primary qHTS for inhibitors of La Crosse Virus (LACV) - induced cell death in SH-SY5Y cells (AID 1508616);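 note: top concentration of the series differs between compounds; higher means more rescue of cells from virus-induced death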
In short: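 SH-SY5Y cells (6000/well) plated 24 h, then given compounds by pin transfer and LACV at 0.01 MOI for 6 days at 37C. Viability measured by ATPLite luminescence, normalized to infected DMSO and uninfected DMSO.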

[5] = target: Calcium and integrin-binding protein 1 (Homo sapiens) (UniProt Q99828); test: Primary qHTS for Identification of Calcium Integrin Binding Protein 1 (CIB1) Competitor (AID 1508620);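 note: GST tagged CIB1 binding a fluorescein labelled alphaIIb integrin peptide tracer; top concentration of the series differs between compounds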
In short: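 CIB1-GST (1 uM final) and compound incubated 15 min at room temperature before adding FITC-alphaIIb peptide tracer (100 nM final). Competition for binding read by fluorescence polarization (ex 480, em 540) after another 15 min at room temperature.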

[6] = A High-Content qHTS Against Drug Library for the Identification of Small Molecules that Inhibit DYT1 Early Onset Primary Dystonia-Associated Cell Pathology (AID 1645839; calls by dose curve; note: potency is the fitted concentration of half-maximal effect)
In short: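 In this high-content image screen, delE TorsinA mislocalization in inducible Flp-In 293 cells is scored as %pathology, with cell count serving as the counterscreen. Compound exposure lasts 48 h under tetracycline induction in reduced-serum medium.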

[7] = Primary qHTS for small molecule stabilizers of the endoplasmic reticulum resident proteome: Secreted ER Calcium Modulated Protein (SERCaMP) assay (AID 1508630)
In short: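 GLuc-SERCaMP-expressing SH-SY5Y cells, pretreated 16 h with compound, are challenged with thapsigargin to empty ER calcium stores; after 4 h, coelenterazine is added directly to the medium and luminescence is imaged.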

[8] = qHTS to identify inhibitors of the type 1 interferon - major histocompatibility complex class I in skeletal muscle: primary screen against the NCATS Mechanism Interrogation Plate v5.0 (MIPE) Libary (AID 1347411); note: nearly all actives have a fitted effect of over 65% in size
In short: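 Immortalized human myoblasts (C25cl48) with HiBit knocked into endogenous HLA-B*08:01 were stimulated with 4 ng/ml IFN-beta and given compounds in 11-point 1:3 titration from 46 uM. After 24 h at 37 C, lytic HiBiT luminescence was read.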

[9] = Validation qHTS assay for inhibitors of Activation Induced Cytidine Deaminase (AID): UDG Counterscreen signal (AID 1347427)
In short: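 Counterscreen read of UDG activity (2 U/mL, 4/3x) in the FRET deamination format with AID (1 uM, 4/3x), DJC20/DJC23 substrates (250 nM, 4x), 4 h at room temperature. NaOH stop, fluorescence at 560 ex/665 em.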

[10] = qHTS for inhibitors of adenylyl cyclases using a fission yeast platform: a pilot screen against the NCATS LOPAC library (AID 1347410)
In short: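 Read-out: fbp1-GFP fluorescence by laser scanning cytometry (488 nm laser), a gain of signal when AC/cAMP-PKA signalling is inhibited. Strain CHP2027 expressing AC9, GNAS and PDE4D2; compounds at up to 57 µM; 18 h, 30C.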

[11] = target: Single-stranded DNA cytosine deaminase (Homo sapiens) (UniProt Q9GZX7); test: Validation qHTS assay for inhibitors of Activation Induced Cytidine Deaminase (AID): AID signal (AID 1347429)
In short: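 FRET deamination assay: 1 uM AID (4/3x stock) with UDG, compound up to 114 uM, then 250 nM DJC20/DJC23 substrate (4x stock) for 4 hr at room temperature. NaOH added, 30 min; fluorescence read 540/590 nm.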

[12] = target: Calcium and integrin-binding protein 1 (Homo sapiens) (UniProt Q99828); test: Validation qHTS for Identification of Calcium Integrin Binding protein 1 (CIB1) Competitor (AID 1508618)
In short: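 CIB1-GST (1 uM final) incubated 15 min at room temperature with compounds (up to 114 uM), then FITC-labelled alphaIIb peptide (100 nM) added. FP read (Ex 480/Em 540) after 15 min, pH 7.4 buffer containing 5 mM CaCl2.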

[13] = Counterscreen qHTS for small molecule stabilizers of the endoplasmic reticulum resident proteome: GLuc-NoTag assay (AID 1508627); note: potency is the fitted concentration of half-maximal effect
In short: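 Luminescence of Gaussia luciferase secreted into the medium (coelenterazine, 0.07x final, unlysed cells) was the read-out. Human SH-SY5Y neuroblastoma cells constitutively secreting untagged GLuc received compound for 19 h, then 100 nM thapsigargin for 4 h.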

Measured: Potency

Sequence of Calcium and integrin-binding protein 1 (Homo sapiens) (Q99828 whole entry, looked up): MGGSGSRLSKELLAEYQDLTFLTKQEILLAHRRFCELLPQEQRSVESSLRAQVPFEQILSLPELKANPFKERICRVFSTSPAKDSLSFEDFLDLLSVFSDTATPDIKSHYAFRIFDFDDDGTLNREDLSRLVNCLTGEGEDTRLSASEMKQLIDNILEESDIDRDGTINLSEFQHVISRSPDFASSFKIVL
Sequence of Protein phosphatase 1D (Homo sapiens) (O15297 whole entry, looked up): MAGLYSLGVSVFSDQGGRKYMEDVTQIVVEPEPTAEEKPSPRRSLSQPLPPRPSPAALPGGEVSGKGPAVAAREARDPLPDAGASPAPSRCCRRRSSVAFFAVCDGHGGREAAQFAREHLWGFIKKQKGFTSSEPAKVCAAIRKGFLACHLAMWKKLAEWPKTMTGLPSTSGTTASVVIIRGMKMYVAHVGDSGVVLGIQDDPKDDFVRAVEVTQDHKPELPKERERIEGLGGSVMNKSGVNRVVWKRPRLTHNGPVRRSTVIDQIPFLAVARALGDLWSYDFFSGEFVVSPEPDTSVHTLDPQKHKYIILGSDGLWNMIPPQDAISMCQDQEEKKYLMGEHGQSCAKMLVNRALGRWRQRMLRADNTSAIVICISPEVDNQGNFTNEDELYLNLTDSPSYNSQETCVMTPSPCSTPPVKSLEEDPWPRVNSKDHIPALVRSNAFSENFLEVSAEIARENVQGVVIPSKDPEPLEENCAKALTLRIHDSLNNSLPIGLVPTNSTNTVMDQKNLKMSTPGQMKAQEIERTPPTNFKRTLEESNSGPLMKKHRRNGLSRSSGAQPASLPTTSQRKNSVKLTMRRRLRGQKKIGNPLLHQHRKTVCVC
Sequence of Single-stranded DNA cytosine deaminase (Homo sapiens) (Q9GZX7 whole entry, looked up): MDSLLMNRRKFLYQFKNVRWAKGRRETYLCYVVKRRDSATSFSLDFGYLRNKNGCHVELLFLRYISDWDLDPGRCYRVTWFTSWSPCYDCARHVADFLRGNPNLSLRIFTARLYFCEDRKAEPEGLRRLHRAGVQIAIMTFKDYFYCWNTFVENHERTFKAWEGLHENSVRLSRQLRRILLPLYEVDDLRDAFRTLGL

O=C(O)/C=C\C(=O)O
inactive: [1] | [2] | [3] | [4] | [5] | [6]

COc1cccc2c1C(=O)c1c(O)c3c(c(O)c1C2=O)C[C@@](O)(C(=O)CO)C[C@@H]3O[C@H]1C[C@H](N)[C@H](O[C@@H]2CCCCO2)[C@H](C)O1
inactive: [1] | [2] | [3] | [7]
active: [6] 10 µM

Nc1cc(-c2ccncc2)c[nH]c1=O
active: [2] 22.4 µM
inactive: [1] | [4] | [7] | [6]

O=C(O)c1ccccc1Nc1cccc(C(F)(F)F)c1
inactive: [1] | [4] | [5] | [7]

CN(C)CCn1nnnc1SCC1=C(C(=O)O)N2C(=O)[C@@H](NC(=O)Cc3csc(N)n3)[C@H]2SC1
inactive: [1] | [2] | [3] | [4] | [5] | [6]

CC(C)(C)c1nnc(NS(=O)(=O)c2ccc(N)cc2)s1
inactive: [1] | [2] | [4] | [5] | [7] | [6]

COc1ccnc2c1CCCCC2S(=O)c1nc2ccccc2[nH]1 (centres undefined)
inactive: [1] | [2] | [3] | [4] | [7] | [6]

Nc1c(CC(=O)O)cccc1C(=O)c1ccc(Br)cc1
inactive: [1] | [3] | [4] | [5] | [6]

CCNC(=O)[C@H]1O[C@@H](n2cnc3c(N)nc(NCCc4ccc(CCC(=O)O)cc4)nc32)[C@H](O)[C@@H]1O
inactive: [8] | [9] | [5] | [7]

Cc1c(Nc2ncccc2C(=O)O)cccc1C(F)(F)F
inactive: [2] | [3] | [4] | [5] | [7]

O=c1cc(-c2ccccc2)oc2ccccc12
inactive: [2] | [3] | [4] | [5]

NC[C@@H]1O[C@H](C23CC4CC(CC(C4)C2)C3)Cc2c1ccc(O)c2O
inactive: [10] | [9] | [11] | [4] | [12] | [7]

Cc1[nH]cnc1CN1CCc2c(c3ccccc3n2C)C1=O
inactive: [2] | [3] | [4] | [5] | [6]

C=CCc1cccc(/C=N/NC(=O)CN2CCN(Cc3ccccc3)CC2)c1O
inactive: [8] | [7]

CN(C)c1ccc(N=NS(=O)(=O)O)cc1
inactive: [2] | [3] | [4] | [5]

CC1(C)[C@@H](O)CC[C@]2(C)[C@H]3C(=O)C=C4[C@@H]5C[C@@](C)(C(=O)O)CC[C@]5(C)CC[C@@]4(C)[C@]3(C)CC[C@@H]12
inactive: [8] | [5]

C=C[C@H]1CN2CC[C@@H]1C[C@@H]2[C@@H](O)c1ccnc2ccc(OC)cc12
active: [13] 3.98 µM
inactive: [10] | [4]

O=C(/C=C/c1ccc(O)cc1)c1ccc(O)cc1O
inactive: [10] | [9] | [11] | [12] | [13] | [7]

C=C[C@@H]1CN2CC[C@@H]1C[C@H]2[C@H](O)c1ccnc2ccc(OC)cc12
inactive: [10] | [4]

O=c1[nH]c2ccccc2n1CCCN1CCN(C(c2ccccc2)c2ccccc2)CC1
inactive: [2] | [3] | [4] | [5]

O=C(O)[C@H](CC(=O)N1C[C@H]2CCCC[C@H]2C1)Cc1ccccc1
inactive: [8] | [5]

COc1cc(CNC(=O)CCCC/C=C/C(C)C)ccc1O
inactive: [8] | [5]

C#C[C@]1(O)CC[C@H]2[C@@H]3CCC4=Cc5oncc5CC4(C)[C@H]3CCC21C (some centres undefined)
inactive: [10] | [4] | [7]

COc1ccc(/C=C/C(=O)Nc2ccccc2C(=O)O)cc1OC
inactive: [10] | [8] | [9] | [11] | [4] | [5]

Nc1nc(OCC2CCCCC2)c2[nH]cnc2n1
inactive: [10] | [12]

NS(=O)(=O)C#Cc1ccccc1
inactive: [10] | [9] | [11] | [12]
